About 1,200 (3.2%) of roughly 38,000 compounds showed an effect of 50% or more. The median lay at about -58%. Shown is part of a subset that was picked to be rich in strong results.
tested on: Plasmodium falciparum; assay: Calibr Malaria Delayed Death Assay SOP; type: functional, organism-based; design: scale not given: in the data most compounds retested in dose-response had high values; conditions: concentration 4.99e-06 (unit not given; other assays of the set use mol/L)

Row | Compound | Percent Effect [%]
1 | Cc1nc(C)n(CC2CCCN2CC(=O)Nc2cccnc2)n1 (stereo unspecified) | -55.47
2 | FC1(F)CCN(Cc2ccccn2)CC12CCN(c1cnccn1)C2.O=C(O)C(F)(F)F.O=C(O)C(F)(F)F.O=C(O)C(F)(F)F (stereo unspecified) | 16.91
3 | CN1CCN(Cc2ccccc2CNC(=O)c2ccc(Cl)cc2F)CC1 | 76.33
4 | CCCc1nnc([C@H]2CCN(Cc3ncc[nH]3)C2)o1 | -53.09
5 | O=C(O)C(F)(F)F.O=C(O)C(F)(F)F.O=C(O)CN1CCC(F)(F)C2(CCN(c3ccccn3)C2)C1 (stereo unspecified) | -82.81
6 | c1cnn(CC2CN(Cc3nnc(C4CC4)o3)CCO2)c1 (stereo unspecified) | -40.41
7 | CCCc1cc(N2CCC(Cc3cccc(C(N)=O)c3)C2)nc(C)n1 (stereo unspecified) | -73.24
8 | CCn1ncnc1CN1CCC(CNC(=O)c2ccccc2C#N)C1 (stereo unspecified) | -133.7
9 | O=S(=O)(NCC(O)c1cccs1)c1ccccc1Cl (stereo unspecified) | -35.17
10 | Cl.Cl.c1csc(N2[C@H](Cn3cncn3)C[C@@H]3CNCC[C@@H]32)n1 | -62.09
11 | CC(C)CCOc1ccc(C(C)NC(=O)CSCC(N)=O)cc1 (stereo unspecified) | -21.89
12 | COCCCOc1ccc(C(=O)N(C)Cc2cccc(O)c2)cn1 | -93.61
13 | CC(=O)N(c1ccc(F)cc1)c1nc(CN2CCCC2C(C)C)cs1 (stereo unspecified) | 89.73
14 | Cc1ccc(CN(C)C(=O)c2ccc(NC3CC3)nc2)o1 | -155.8
15 | CN(C)c1ncc(CNC(=O)Nc2ccccc2C(F)(F)F)n1C | -113.2
16 | CO[C@H]1CCN(Cc2c(C)noc2C)[C@@H]2CN(Cc3ccncc3)C[C@H]12.O=C(O)C(F)(F)F.O=C(O)C(F)(F)F.O=C(O)C(F)(F)F | -5.39
17 | Cc1ccc(C)n1-c1c(C(=O)NCC(c2ccsc2)N(C)C)cnn1C (stereo unspecified) | -29.69
18 | Cn1cnc2c1C(COCC1CC1)CN(c1ncccn1)C2.O=C(O)C(F)(F)F.O=C(O)C(F)(F)F (stereo unspecified) | -186
19 | Fc1ccc(CNCCn2cccn2)c(Cl)c1 | -121.7
20 | CC(=O)c1c(C)nn(CC(=O)Nc2ccc(F)cc2)c1C | -45.58
21 | CC(c1ccc(S(C)(=O)=O)cc1)N(C)C(=O)c1ccccc1I (stereo unspecified) | -43.05
22 | O=C(O)C(F)(F)F.O=C(c1c[nH]cn1)N1CCC(F)(F)C2(CCN(c3ncccn3)C2)C1 (stereo unspecified) | -29.78
23 | COc1cccc(CN2CCCC(Nc3cccc(F)c3)C2)c1O (stereo unspecified) | 66.55
24 | Cc1nc(-c2cccc(N3CCC(N4CCCC4)CC3)c2)cs1 | 70.2
25 | Cc1ccc(CN(C)C(=O)CCNS(=O)(=O)c2cccnc2)cc1 | 36.55
26 | CCS(=O)(=O)N1CCC2(CCN(C(=O)c3cccs3)CC2)CC1 | -4.516

Row | Compound | Percent Effect [%]
27 | COc1ccc(-n2ncc(C(C)NC3Cc4ccccc4C3)c2C)cc1 (stereo unspecified) | 1.566
28 | CCCn1nnc(NCc2cc(Br)cc(Br)c2OC)n1 | -108.1
29 | CCN1CCCC1CN(CCN(C)C)S(=O)(=O)c1cccc(C#N)c1 (stereo unspecified) | 58.76
30 | CCN(c1ccsc1C(=O)N1CCSCC1)S(=O)(=O)c1ccc(Cl)cc1 | -33.89
31 | Cc1ccc(C(=O)N2CC(=O)N(Cc3cccs3)CC(O)C2)cc1 (stereo unspecified) | -71.11
32 | CCC[C@H]1CN(S(=O)(=O)c2cc(C)ccc2C)C[C@@H]1N | 67.41
33 | CCN1Cc2cc(F)ccc2N(C(=O)C2CCC2)CCC1=O | -44.87
34 | COc1cc(N2C[C@H]3CCC[C@@H](CN(C)C4CC4)[C@H]3C2)ncn1.O=C(O)C(F)(F)F | -80.87
35 | NC(=O)C1CCCN1Cc1nccn1CC(F)(F)F (stereo unspecified) | -38.81
36 | OCCN(CCO)Cc1ccc(Br)c2cccnc12 | -31.32
37 | Cc1noc(CN2CCCC(Cn3nc(C)nc3C)C2)n1 (stereo unspecified) | -86.57
38 | Cc1ncc(CN2CCCC(c3cc(C(N)=O)[nH]n3)C2)s1 (stereo unspecified) | -114.1
39 | CC(=O)NC1CCN(c2nc(N)nc3c2CCCC3)C1 (stereo unspecified) | -119.8
40 | CN(Cc1ncc(C(C)(C)C)o1)CC1CCCN1c1cccnn1 (stereo unspecified) | 79.78
41 | O=C(Nc1nnc[nH]1)C(c1cccc(F)c1)N1CCOCC1 (stereo unspecified) | -17.23
42 | COc1ccc(C(C)NCc2ccsc2)cc1Cn1cccn1 (stereo unspecified) | 71.68
43 | O=C(C1CCOC1)N1CCC2(CCN(Cc3nccs3)C2)CC1 (stereo unspecified) | -29.96
44 | CC(NCC1(N(C)C)CCOCC1)c1ccc(SC(F)F)cc1 (stereo unspecified) | 51.19
45 | N#Cc1cnc2c(F)cc(F)cc2c1NC1CCN(CC(N)=O)CC1 | -21.61
46 | N#Cc1cc(Cl)ccc1N1CCN(C(=O)C2CCC2)CC1 | -79.7
47 | Cc1sc2nc(C(F)(F)F)nc(N3CCN(S(C)(=O)=O)CC3)c2c1C | -77.64
48 | CCOCc1nc2c(c(N(C)Cc3nonc3C)n1)CCNCC2 | 45.51
49 | COc1ccc(NS(=O)(=O)CC2=NC(=O)n3cccc3C2=O)cc1Cl | -78.67
50 | Cc1cccc(NC(=O)c2ccc(-n3cncn3)nn2)n1 | -82.38
51 | O=C(CCCNC(=O)C1CCCO1)Nc1ccc(Cl)cc1 (stereo unspecified) | -38.58
52 | Cl.Cl.c1ccc2c(c1)C(NC1CCCC1)CC21CCNCC1 (stereo unspecified) | 74.54

Row | Compound | Percent Effect [%]
53 | Cc1nccn1-c1cccc(C2CCCN(C3CCCC3)C2)n1 (stereo unspecified) | -3.48
54 | Cc1c[nH]c(CN(C)C(=O)C(C)(C)NC(=O)c2cccs2)n1 | -87.6
55 | CC(=O)N1CCC(NC(=O)c2cc(Cl)ccc2O)CC1 | -71.2
56 | COc1ccc(NC(=O)Nc2cnc(N3CCN(C)CC3)nc2)cc1Cl | 87.5
57 | COc1c[nH]c(C(=O)N2CCN(c3ccccc3)CC2)cc1=O | -92.19
58 | CCc1c(C)sc2c1c(N)nc(=O)n2CCN(C)C | 14.15
59 | Cc1ccc(C(=O)Cc2c(Cl)nc3n(C)c(=O)n(C)c(=O)n23)cc1 | -11.12
60 | N#CCCN(CCC#N)Cc1ccc(Br)c2cccnc12 | -154.3
61 | O=C(NCc1ccccc1)NCC1CCN(Cc2ccsc2)CC1 | -54.93
62 | O=C1CC(c2ccccc2)c2cnn(C3CCCC3)c2N1 (stereo unspecified) | -174.4
63 | COc1cc(CNC(C)Cn2ccnc2)cc2c1OCO2.Cl (stereo unspecified) | -50.32
64 | CCCn1ncc(C(=O)N2CCN(C3CCCC3)CC2)c1C | -11.79
65 | O=C(NC[C@H]1OC[C@@H](NC2CCC2)[C@@H]1O)Nc1ccccc1 | -143.1
66 | COCCN(Cc1cccs1)C(=O)C1CCCN(C(N)=O)C1 (stereo unspecified) | -166.3
67 | Cc1cc2nc(CN(C)c3ccc(Cl)cc3)cc(=O)n2o1 | -90.64
68 | CN1CC2(CCN(Cc3cccc(C#N)c3)CC2)CC1=O | -15.68
69 | COCC(C)NC(=O)CN1CCC(CO)CC1 (stereo unspecified) | -50.48
70 | CCOCC1CN(Cc2ccc(OC)cc2)Cc2nn(CC3CC3)cc21.O=C(O)C(F)(F)F (stereo unspecified) | -47.96
71 | CC(C)(C)CNC(=O)c1ccc(C(=O)O)cc1 | -149.2
72 | CN(C)[C@H]1CCCCN(Cc2ccccc2Cn2cccn2)C1 | 49.71
73 | COCC(=O)N1CCc2ccccc2C12CCNCC2.Cl | -57.82
74 | CC(=O)N1CCO[C@@H]2CN(Cc3cccc(Cl)c3)C[C@@H]2C1.O=C(O)C(F)(F)F | -40.86
75 | CN(Cc1cccs1)c1cc(N2CCCC2CO)ncn1 (stereo unspecified) | -120.2
76 | CCC[C@@H]1CN(C(=O)c2cc(-c3cccs3)n(C)n2)C[C@H]1N(C)C | -67.73
77 | CCn1nc(C)c2ccn(CC(=O)NCC3CCCO3)c(=O)c21 (stereo unspecified) | -59.75
78 | Cc1cccc(N2CCN(C(=O)CNCCn3cc(C)cn3)CC2)c1 | -74.29

Row | Compound | Percent Effect [%]
79 | CC1CCC(NS(=O)(=O)CC(=O)NCC2CCC2)CC1 (stereo unspecified) | -74.87
80 | Cc1nc(C)c(C)c(N2CCC(O)(c3ccc(F)cc3)CC2)n1 | -9.23
81 | O=C(NCc1cc2n(n1)CCCNC2)C1(c2ccc(Cl)cc2)CCC1 | -15.95
82 | Cc1ccc(CNC(c2ccc(F)cc2)c2nccn2C)o1 (stereo unspecified) | -33.59
83 | CC(C)COC(=O)N1[C@@H](c2ccco2)[C@@H](CO)C[C@]12CCCCNC2=O | -86.33
84 | COc1cc(Cl)c(CN2CCC(C(N)=O)C2)cc1Cl (stereo unspecified) | 3.59
85 | CCC(CNC(=O)COC)Oc1cccc(F)c1 (stereo unspecified) | -58.01
86 | Cc1ccc(C(CNCc2ccc(C#N)cc2)N2CCOCC2)s1 (stereo unspecified) | 50.98
87 | CN1CCC(C(=O)N2CCCN(c3cccnn3)CC2)C1 (stereo unspecified) | -4.513
88 | CN(C)C(C(=O)N1CC(Oc2ccccc2F)C1)c1ccc(F)cc1 (stereo unspecified) | 62.88
89 | c1ccc(-c2cnc(CN3CCn4c(nnc4C4CC4)C3)o2)cc1 | -11.2
90 | COc1cccnc1-c1ccc(F)c2c1OC(CN)C2 (stereo unspecified) | 57.41
91 | COC1CCN(CCNC(=O)NCC(C)c2cccc(C)c2)CC1 (stereo unspecified) | 54
92 | Cc1cc(C(=O)N2CCCC(c3cc(C(F)(F)F)[nH]n3)C2)[nH]n1 (stereo unspecified) | -117
93 | Cc1ccc(CN2CCN(CC(=O)Nc3ccc4nsnc4c3)CC2)o1 | -102.5
94 | COCCOCC(=O)NC1CCN(c2ccccn2)CC1 | -21.4
95 | Cc1ccc(CN2Cc3nccn3CC(Cn3cccn3)C2)s1.O=C(O)C(F)(F)F (stereo unspecified) | -33.05
96 | CCC1(CNC(=O)NC(c2nnc3n2CCC3)C(C)C)CCC1 (stereo unspecified) | -142
97 | O=C(C[C@@H]1COC[C@H]2CN(Cc3cccnc3)C[C@@H]12)N1CCOCC1.O=C(O)C(F)(F)F.O=C(O)C(F)(F)F | -46.72
98 | CN(Cc1ccco1)C[C@H]1OC[C@@H]2CCN(Cc3ccccn3)C[C@@H]21.O=C(O)C(F)(F)F.O=C(O)C(F)(F)F.O=C(O)C(F)(F)F | 70.31
99 | c1ccc(CN2CCC(NCCc3ccc4c(c3)CCO4)CC2)nc1 | 34.15
100 | CN1CCC2(CC1)CN(Cc1ccc(C3CCCCO3)o1)CCCN2C (stereo unspecified) | 80.31
101 | CCc1nc(CN(C)CC(=O)OC(C)(C)C)cs1 | -47.19
